Data: PubChem BioAssay (EPA / NIEHS)
Activity calls are given as the source filed them. How the source made its calls: active means hit-call score of the fitted dose curve at least 0.9, where 1 is the maximum; inactive means score below 0.9.

Columns and labels:
Conditions in all cases: mRNA level, 48 h; actives raise or lower the signal
[1] = read-out: adenosine kinase (ADK) gene, ADK (gene 132); assay: LTEA_HepaRG_ADK: Life Technologies and Expression Analysis (LTEA) Assay for adenosine kinase (ADK) gene using HepaRG (AID 2283471)
Procedure, shortened: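 ADK expression quantified by qRT-PCR, normalised to three housekeeping genes, after 48 h exposure of HepaRG cells to eight concentrations (top 100 uM, half-log steps, duplicate, 0.5% DMSO). Up- or down-regulation fitted relative to vehicle.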

[2] = read-out: Alpha-fetoprotein (AFP) gene, AFP (gene 174); assay: LTEA_HepaRG_AFP: Life Technologies and Expression Analysis (LTEA) Assay for Alpha-fetoprotein (AFP) gene using HepaRG (AID 2283472)
Procedure, shortened: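 HepaRG, single lot; 48 h post-plating -> serum-free induction medium; cpd 8-pt, 100 uM top, half-log, 0.5% DMSO, duplicate, 48 h. RNA -> qRT-PCR AFP, norm ACTB/GAPDH/POLR2A. Bidirectional fit vs DMSO.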

BCL2L11 (gene 10018) = assay: LTEA_HepaRG_BCL2L11: Life Technologies and Expression Analysis (LTEA) Assay for Bcl-2 (BCL2L11) gene using HepaRG (AID 2283473)
Procedure, shortened: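 Differentiated human HepaRG cells in serum-free induction medium were exposed in duplicate for 48 h to eight concentrations (top 100 uM, half-log steps, 0.5% DMSO). BCL2L11 mRNA was quantified by TaqMan qRT-PCR, normalized to ACTB/GAPDH/POLR2A, bidirectional fit versus DMSO.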

[3] = read-out: Apolipoprotein A-V (APOA5) gene, APOA5 (gene 116519); assay: LTEA_HepaRG_APOA5: Life Technologies and Expression Analysis (LTEA) Assay for Apolipoprotein A-V (APOA5) gene using HepaRG (AID 2283474)
Procedure, shortened: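 Differentiated human HepaRG cells were exposed in duplicate for 48 h to eight half-log concentrations from 100 uM in 0.5% DMSO. APOA5 mRNA was quantified by TaqMan qRT-PCR, normalized to ACTB, GAPDH and POLR2A, and fitted bidirectionally against DMSO.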

[4] = read-out: Apoptosis regulator Bcl-2 (Homo sapiens) (UniProt P10415); assay: LTEA_HepaRG_BCL2: Life Technologies and Expression Analysis (LTEA) Assay for Bcl-2 gene using HepaRG (AID 2283475)
Procedure, shortened: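 HepaRG, plated 48 h then switched to serum-free induction medium; dosed 48 h, 8 conc. (max 100 uM, half-log steps), duplicate, 0.5% DMSO. Lysis in RLT, RNA isolated, TaqMan qRT-PCR for BCL2; ACTB/GAPDH/POLR2A normalisation; bidirectional fit vs DMSO.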

[5] = read-out: Bcl-2 (BID) gene, BID (gene 637); assay: LTEA_HepaRG_BID: Life Technologies and Expression Analysis (LTEA) Assay for Bcl-2 (BID) gene using HepaRG (AID 2283476)
Procedure, shortened: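 Transcript levels of BID, measured by qRT-PCR and normalized to three housekeeping genes, were fitted bidirectionally against DMSO controls. Cells were HepaRG, dosed 48 h at up to 100 uM.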

Caspase-3 (Homo sapiens) = Caspase-3 (Homo sapiens) (UniProt P42574); assay: LTEA_HepaRG_CASP3: Life Technologies and Expression Analysis (LTEA) Assay for cysteine-aspartic acid protease (CASP3) using HepaRG (AID 2283477)
Procedure, shortened: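 Differentiated human HepaRG cells in serum-free induction medium were exposed 48 h to 8-point half-log concentrations from 100 uM (0.5% DMSO vehicle). CASP3 mRNA was measured by qRT-PCR, normalised to ACTB, GAPDH and POLR2A, with bidirectional fitting against DMSO.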

[6] = read-out: Cytochrome P450 (CYP24A1), CYP24A1 (gene 1591); assay: LTEA_HepaRG_CYP24A1: Life Technologies and Expression Analysis (LTEA) Assay for Cytochrome P450 (CYP24A1) using HepaRG (AID 2283478)
Procedure, shortened: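 Differentiated HepaRG cells, pre-cultured 48 h, were exposed in duplicate for 48 h in serum-free induction medium to 8 half-log concentrations (top 100 uM, 0.5% DMSO). CYP24A1 mRNA was quantified by TaqMan qRT-PCR, normalized to ACTB/GAPDH/POLR2A, fitted bidirectionally versus DMSO.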

[7] = read-out: Cytochrome P450 (CYP1A2), CYP1A2 (gene 1544); assay: LTEA_HepaRG_CYP1A2: Life Technologies and Expression Analysis (LTEA) Assay for Cytochrome P450 (CYP1A2) using HepaRG (AID 2283479)
Procedure, shortened: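 Differentiated human HepaRG cells in serum-free induction medium were exposed in duplicate for 48 h to 8-point half-log concentrations up to 100 uM in 0.5% DMSO. CYP1A2 mRNA measured by qRT-PCR, normalized to ACTB, GAPDH, POLR2A; bidirectional fit vs DMSO.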

[8] = read-out: cysteine-aspartic acid protease (CASP8), CASP8 (gene 841); assay: LTEA_HepaRG_CASP8: Life Technologies and Expression Analysis (LTEA) Assay for cysteine-aspartic acid protease (CASP8) using HepaRG (AID 2283480)
Procedure, shortened: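 HepaRG, 48 h exposure, duplicate wells; 8 conc, half-log from 100 uM, 0.5% DMSO. Serum-free induction medium. CASP8 mRNA by TaqMan qRT-PCR, norm. ACTB/GAPDH/POLR2A; gain/loss fitted vs DMSO.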

[9] = read-out: Cytochrome P450 (CYP2B6), CYP2B6 (gene 1555); assay: LTEA_HepaRG_CYP2B6: Life Technologies and Expression Analysis (LTEA) Assay for Cytochrome P450 (CYP2B6) using HepaRG (AID 2283481)
Procedure, shortened: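 Differentiated HepaRG cells, serum-free induction medium, exposed 48 h in duplicate to 8-point half-log concentrations from 100 uM in 0.5% DMSO. CYP2B6 mRNA by qRT-PCR, normalized to ACTB, GAPDH, POLR2A; bidirectional fit versus DMSO.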

[10] = read-out: Cytochrome P450 2C19 (Homo sapiens) (UniProt P33261); assay: LTEA_HepaRG_CYP2C19: Life Technologies and Expression Analysis (LTEA) Assay for CYP2C19 using HepaRG (AID 2283482)
Procedure, shortened: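 Differentiated human HepaRG cells were exposed for 48 h in serum-free induction medium to 8 concentrations (top 100 uM, half-log steps, 0.5% DMSO). CYP2C19 mRNA was measured by qRT-PCR, normalized to ACTB/GAPDH/POLR2A, and fitted bidirectionally against DMSO.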

CYP2C8 (gene 1558) = assay: LTEA_HepaRG_CYP2C8: Life Technologies and Expression Analysis (LTEA) Assay for CYP2C8 using HepaRG (AID 2283483)
Procedure, shortened: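 CYP2C8 mRNA induction or loss, by qRT-PCR normalized to ACTB/GAPDH/POLR2A, is read in HepaRG cells after 48 h treatment. Concentrations run from 100 uM down in half-log dilutions, with 0.5% DMSO as vehicle and baseline.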

CYP2C9 (gene 1559) = assay: LTEA_HepaRG_CYP2C9: Life Technologies and Expression Analysis (LTEA) Assay for CYP2C9 using HepaRG (AID 2283484)
Procedure, shortened: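 Cells plated 48 h, switched to serum-free induction medium, then treated in duplicate for 48 h at eight concentrations (max 100 uM, 0.5% DMSO). RNA then analysed by qRT-PCR for CYP2C9; curves fitted in both directions relative to DMSO.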

CYP2E1 (gene 1571) = assay: LTEA_HepaRG_CYP2E1: Life Technologies and Expression Analysis (LTEA) Assay for CYP2E1 using HepaRG (AID 2283485)
Procedure, shortened: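 Human liver line HepaRG, plated 48 h, then serum-free induction medium + chemical x 48 h; 8-pt CRC from 100 uM, half-log, 0.5% DMSO, n=2. Readout: CYP2E1 mRNA qRT-PCR vs ACTB/GAPDH/POLR2A; bidirectional fit vs DMSO.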

CYP4A11 (gene 1579) = assay: LTEA_HepaRG_CYP4A11: Life Technologies and Expression Analysis (LTEA) Assay for CYP4A11 using HepaRG (AID 2283486)
Procedure, shortened: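 Differentiated HepaRG cells, serum-free induction medium, exposed 48 h in duplicate to 8-point half-log series from 100 uM in 0.5% DMSO. CYP4A11 mRNA measured by qRT-PCR, normalized to ACTB, GAPDH, POLR2A; bidirectional fit versus DMSO.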

[11] = read-out: Cytochrome P450 3A4 (Homo sapiens) (UniProt P08684); assay: LTEA_HepaRG_CYP3A4: Life Technologies and Expression Analysis (LTEA) Assay for CYP3A4 using HepaRG (AID 2283487)
Procedure, shortened: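 Differentiated HepaRG cells, plated 48 h, then dosed 48 h in serum-free induction medium with 0.5% DMSO, 8 half-log concentrations up to 100 uM, duplicate. CYP3A4 mRNA by qRT-PCR, normalized to ACTB/GAPDH/POLR2A; bidirectional fit versus DMSO.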

[12] = read-out: DNA damage-inducible transcript 3 (DDIT3), DDIT3 (gene 1649); assay: LTEA_HepaRG_DDIT3: Life Technologies and Expression Analysis (LTEA) Assay for DNA damage-inducible transcript 3 (DDIT3) using HepaRG (AID 2283488)
Procedure, shortened: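 HepaRG plated 48 h, switched to serum-free induction medium, dosed 48 h (100 uM top, half-log, 8 pts, 0.5% DMSO, n=2); RNA isolated; DDIT3 by qRT-PCR; bidirectional curve fit vs DMSO.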

[13] = read-out: Pro-epidermal growth factor (Homo sapiens) (UniProt P01133); assay: LTEA_HepaRG_EGF: Life Technologies and Expression Analysis (LTEA) Assay for Epidermal growth factor (EGF) using HepaRG (AID 2283489)
Procedure, shortened: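 Differentiated human HepaRG cells, plated 48 h then switched to serum-free induction medium, were exposed for 48 h to test chemicals (8-point half-log series, top 100 uM, 0.5% DMSO). EGF mRNA was quantified by qRT-PCR, normalized to ACTB, GAPDH, POLR2A.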

[14] = read-out: Early growth response protein 1 (EGR1) transcription factor, EGR1 (gene 1958); assay: LTEA_HepaRG_EGR1: Life Technologies and Expression Analysis (LTEA) Assay for Early growth response protein 1 (EGR1) transcription factor using HepaRG (AID 2283490)
Procedure, shortened: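 Read-out is EGR1 mRNA level by qRT-PCR, normalized to three housekeeping genes and analysed for gain or loss of signal against 0.5% DMSO. Source cells: human HepaRG, treated 48 h at up to 100 uM in half-log dilutions.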

Measured: AC50

Chain of Cytochrome P450 2C19 (Homo sapiens) (P33261 whole entry, looked up): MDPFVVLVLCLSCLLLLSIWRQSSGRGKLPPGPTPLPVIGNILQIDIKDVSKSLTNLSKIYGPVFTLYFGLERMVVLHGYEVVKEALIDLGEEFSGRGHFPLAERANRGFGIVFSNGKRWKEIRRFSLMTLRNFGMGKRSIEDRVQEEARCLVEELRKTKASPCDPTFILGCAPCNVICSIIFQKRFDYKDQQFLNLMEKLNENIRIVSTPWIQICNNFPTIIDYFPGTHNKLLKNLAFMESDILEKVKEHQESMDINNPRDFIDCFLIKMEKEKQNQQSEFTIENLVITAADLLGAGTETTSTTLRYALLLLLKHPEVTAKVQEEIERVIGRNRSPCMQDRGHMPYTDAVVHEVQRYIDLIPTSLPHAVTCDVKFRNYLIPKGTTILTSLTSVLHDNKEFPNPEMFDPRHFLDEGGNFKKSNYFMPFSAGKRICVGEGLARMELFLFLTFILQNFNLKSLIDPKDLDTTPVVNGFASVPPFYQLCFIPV
Chain of Caspase-3 (Homo sapiens) (P42574 whole entry, looked up): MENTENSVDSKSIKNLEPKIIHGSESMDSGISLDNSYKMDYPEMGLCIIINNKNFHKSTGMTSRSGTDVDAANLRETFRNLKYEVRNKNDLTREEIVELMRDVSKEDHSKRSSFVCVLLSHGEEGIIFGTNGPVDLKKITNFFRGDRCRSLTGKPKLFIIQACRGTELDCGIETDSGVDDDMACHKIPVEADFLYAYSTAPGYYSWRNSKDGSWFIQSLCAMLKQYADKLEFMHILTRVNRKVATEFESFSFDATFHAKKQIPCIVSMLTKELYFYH
Chain of Cytochrome P450 3A4 (Homo sapiens) (P08684 whole entry, looked up): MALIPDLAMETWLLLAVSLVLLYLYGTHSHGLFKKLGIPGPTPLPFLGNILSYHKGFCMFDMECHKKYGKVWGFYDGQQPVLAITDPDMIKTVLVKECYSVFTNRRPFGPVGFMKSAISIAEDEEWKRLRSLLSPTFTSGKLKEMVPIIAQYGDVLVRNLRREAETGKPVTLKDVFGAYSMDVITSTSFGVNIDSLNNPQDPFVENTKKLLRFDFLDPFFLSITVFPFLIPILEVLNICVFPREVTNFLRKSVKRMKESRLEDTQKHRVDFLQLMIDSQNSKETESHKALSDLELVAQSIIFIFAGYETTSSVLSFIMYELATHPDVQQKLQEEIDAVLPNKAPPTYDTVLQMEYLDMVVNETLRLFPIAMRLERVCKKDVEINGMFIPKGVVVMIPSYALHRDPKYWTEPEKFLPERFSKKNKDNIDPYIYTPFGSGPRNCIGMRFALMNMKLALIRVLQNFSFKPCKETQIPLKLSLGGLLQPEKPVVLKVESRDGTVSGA
Chain of Apoptosis regulator Bcl-2 (Homo sapiens) (P10415 whole entry, looked up): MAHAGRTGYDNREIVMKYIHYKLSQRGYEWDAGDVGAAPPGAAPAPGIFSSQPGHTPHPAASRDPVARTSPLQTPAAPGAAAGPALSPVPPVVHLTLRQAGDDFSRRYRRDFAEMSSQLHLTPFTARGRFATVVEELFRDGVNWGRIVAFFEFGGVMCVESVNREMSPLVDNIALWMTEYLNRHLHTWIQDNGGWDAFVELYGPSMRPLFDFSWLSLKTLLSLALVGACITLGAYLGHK

CCN(CC)C(=O)C(C)Oc1cccc2ccccc12 (configuration not stated)
active: [2] 73.6 µM | [3] 79.3 µM | [7] 26.4 µM | [9] 12 µM | [10] 12.6 µM | CYP2E1 (gene 1571) 73.5 µM | CYP4A11 (gene 1579) 79.1 µM | [11] 2.65 µM
inactive: all other assays above

CC1(C)C(C=C(Cl)Cl)C1C(=O)OC(C#N)c1cccc(Oc2ccccc2)c1 (configuration not stated)
active: [7] 21.9 µM | [9] 9.35 µM | [10] 23.7 µM | CYP2E1 (gene 1571) 50.2 µM
not listed: [11]
inactive: all other assays above

OC(c1ccc(Cl)cc1)(c1ccc(Cl)cc1)C(Cl)(Cl)Cl
active: [1] 74 µM | [3] 4.05 µM | [4] 86.4 µM | [5] 85 µM | Caspase-3 (Homo sapiens) 50 µM | [8] 50 µM | [9] 11.8 µM | [10] 85.2 µM | CYP2C8 (gene 1558) 80.6 µM | CYP2C9 (gene 1559) 81.6 µM | CYP2E1 (gene 1571) 50 µM | CYP4A11 (gene 1579) 65.4 µM | [11] 87.6 µM | [12] 77.2 µM
inactive: [2] | BCL2L11 (gene 10018) | [6] | [7] | [13] | [14]

CCC(C)n1c(=O)[nH]c(C)c(Br)c1=O (configuration not stated)
active: [2] 35.5 µM | BCL2L11 (gene 10018) 20.7 µM | [7] 8.92 µM | [9] 1.19 µM | CYP2C8 (gene 1558) 50 µM | CYP2E1 (gene 1571) 20.6 µM | CYP4A11 (gene 1579) 13.5 µM
not listed: [12]
inactive: all other assays above

CC1(C)CCC(=Cc2ccc(Cl)cc2)C1(O)Cn1cncn1 (configuration not stated)
active: [3] 49.8 µM | [7] 23.3 µM | [9] 2.72 µM | [10] 5.03 µM | CYP2C8 (gene 1558) 12.6 µM | CYP2E1 (gene 1571) 27.1 µM | CYP4A11 (gene 1579) 27.8 µM
not listed: [11]
inactive: all other assays above

Cc1ccc(N=CN(C)C=Nc2ccc(C)cc2C)c(C)c1
active: [7] 51.6 µM | [9] 30.3 µM
inactive: all other assays above
